According to PubChem BioAssay (EPA / NIEHS):
Results filed as inconclusive are left out. Activity calls are given as the source filed them. How the source made its calls: active means hit-call score of the fitted dose curve at least 0.9, where 1 is the maximum; inconclusive means response in the unintended direction; inactive means score below 0.9.

Each compound was assayed against Estrogen receptor beta (Homo sapiens) (UniProt Q92731) (assay: OT_ER_ERbERb_0480: Odyssey Thera (OT) 8-hour HEK293T Protein-Complementation Assay for Estrogen Receptor-beta/-beta Homodimer (AID 2283357)).
Estrogen receptor beta (Homo sapiens), sequence (Q92731 whole entry, looked up, the tested form may be a part): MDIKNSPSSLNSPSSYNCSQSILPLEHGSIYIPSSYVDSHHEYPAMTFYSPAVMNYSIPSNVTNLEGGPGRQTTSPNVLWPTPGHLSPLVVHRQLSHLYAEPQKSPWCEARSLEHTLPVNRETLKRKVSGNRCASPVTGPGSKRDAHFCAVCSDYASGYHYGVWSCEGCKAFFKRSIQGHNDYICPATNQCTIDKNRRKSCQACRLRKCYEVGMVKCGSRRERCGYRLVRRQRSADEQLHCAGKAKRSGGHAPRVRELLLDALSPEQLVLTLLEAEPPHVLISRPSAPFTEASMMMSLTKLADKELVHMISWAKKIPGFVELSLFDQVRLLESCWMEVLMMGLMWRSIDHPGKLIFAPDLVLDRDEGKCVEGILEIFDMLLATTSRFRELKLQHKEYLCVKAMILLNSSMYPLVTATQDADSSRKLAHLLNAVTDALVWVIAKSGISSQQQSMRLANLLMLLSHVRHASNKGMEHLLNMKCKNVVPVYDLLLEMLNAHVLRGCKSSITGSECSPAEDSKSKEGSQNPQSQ
Protocol: OT_ER_ERbERb_0480 is a cell-based assay that uses HEK293T, a human kidney cell line, with measurements taken at 8 hours after chemical dosing in a 384-well plate.OT_ER_ERbERb_0480 is one of one assay component(s) measured or calculated from the OT_ER_ERbERb_0480 assay. It is designed to make measurements of protein fragment complementation, a form of binding reporter, as detected with fluorescence intensity signals by Protein-fragment Complementation technology.Data from the assay component OT_ER_ERbERb_0480 was analyzed into 1 assay endpoint. This assay endpoint, OT_ER_ERbERb_0480, was analyzed in the positive analysis fitting direction relative to DMSO as the negative control and baseline of activity. Using a type of binding reporter, measures of receptor for gain-of-signal activity can be used to understand the binding at the pathway-level as they relate to the gene ESR2. Furthermore, this assay endpoint can be referred to as a primary readout, because the performed assay has only produced 1 assay endpoint. To generalize the intended target to other relatable targets, this assay endpoint is annotated to the nuclear receptor intended target family, where the subfamily is steroidal.
Protein-fragment complementation assay, or PCA, is a method for the identification and quantification of protein-protein interactions. In the PCA, the proteins of interest ("bait" and "prey") are each covalently linked to fragments of a third protein (e.g. DHFR, which acts as a "reporter"). Interaction between the bait and the prey proteins brings the fragments of the reporter protein in close proximity to allow them to form a functional reporter protein whose activity can be measured. The OT ER beta / ER beta assay is a homodimer PCA of the ligand binding domain (LBD; amino acids 310-547) of human ER beta stably expressed in HEK293T cells. […] Cells are fixed in 4 percent formaldehyde and stained with Draq5 (BioStatus) to identify cells prior to signal detection. Fluorescent signal in the basal state of the assay is very low and is primarily punctuate and cytoplasmic. Modulation of this assay is quantified as an increase in mean fluorescence intensity in the nucleus (for agonists) or in the nucleus and cytoplasm (antagonists) relative to vehicle controls, and can be quantified on a high content imaging device or a laser scanning cytometer. The latter instrument is favored for this assay because of the rapid mode of data acquisition, the ability to acquire data from the entire cell population in a well (as opposed to a fraction of the well on the high content devices) and the larger dynamic range typically achieved with this instrument. To assess sensitivity of the ER beta/ER beta LBD assay to ligand, cells were treated with the ER agonist 17- beta-estradiol (E2) in 10-point concentration- response format for 8 hours and monitored response on a laser scanning plate cytometer (Acumen eX3; TTP Lab Tech).

Row | Structure (SMILES) | outcome | AC50
1 | O=C1OC(=O)C2C3C=CC(C3)C12 (stereo not given) | inactive | 
2 | CCCN(C1CCN(C(=O)C2CCNCC2)CC1)[C@@H]1CCc2ccc(OC)cc2C1 | inactive | 
3 | CC(C)CC(C)(O)C#CC(C)(O)CC(C)C (stereo not given) | inactive | 
4 | CCN(C(=O)c1cc(C)cc(OC[C@H](C)Nc2ccncc2)c1)C(C)C | inactive | 
5 | O=P(OC(CCl)CCl)(OC(CCl)CCl)OC(CCl)CCl | inactive | 
6 | CN(C)c1ccc(Cc2ccc(N(C)C)cc2)cc1 | inactive | 
7 | CCOC(=O)CC(CC(=O)OCC)(OC(C)=O)C(=O)OCC | inactive | 
8 | O=C(O)c1cc(N=Nc2ccc(S(=O)(=O)Nc3ccccn3)cc2)ccc1O | inactive | 
9 | CC(C)(O)c1coc(S(=O)(=O)NC(=O)Nc2c3c(cc4c2CCC4)CCC3)c1 | inactive | 
10 | CC(C)=CCCC(C)CCO (stereo not given) | inactive | 
11 | O=C(O)c1cccc(N(Cc2cccnc2)c2ccc(OC(F)F)c(OC(F)F)c2)c1 | inactive | 
12 | C=CCCCCCCCCC(=O)O | inactive | 
13 | COC(=O)c1c(Cl)c(Cl)c(C(=O)OC)c(Cl)c1Cl |  | 50 µM (active)
14 | On1ccccc1=S | inactive | 
15 | COCCOCCOCCOC | inactive | 
16 | CC(=O)OCCC(C)C | inactive | 
17 | O=C(O)CCN(C1(C(=O)NO)CCCC1)S(=O)(=O)c1ccc(Oc2ccc(F)cc2)cc1 | inactive | 
18 | C1N2CN3CN1CN(C2)C3 | inactive | 
19 | Cc1ccc(O)cc1 | inactive | 
20 | O=C1CCC(N2C(=O)c3ccccc3C2=O)C(=O)N1 (stereo not given) | inactive | 

Row | Structure (SMILES) | outcome | AC50
21 | COC(=O)c1ccccc1O | inactive | 
22 | CC/C(=C\C(=N/O)C(N)=O)C(C)[N+](=O)[O-] (stereo not given) | inactive | 
23 | Fc1ccccc1[C@@H](F)COC1CCC(Nc2ncnc3[nH]ncc23)CC1 (stereo not given in full) | inactive | 
24 | CCOCCO | inactive | 
25 | Cn1cnc([N+](=O)[O-])c1Sc1ncnc2nc[nH]c12 | inactive | 
26 | NC(=O)NO | inactive | 
27 | Cc1ccc(N)cc1O | inactive | 
28 | Cc1c(-c2cccnc2)c2ccccc2n1CCCCC(=O)O | inactive | 
29 | CC(C)=CCCC(C)=CC=O | inactive | 
30 | CC1(C)C(=O)N(Br)C(=O)N1Br | inactive | 
31 | O=C(CCCCCCCCc1cccnc1)N1CCC(C=C(c2ccccc2)c2ccccc2)CC1 | inactive | 
32 | Cn1c(=O)cc(Oc2ccc(F)cc2F)c2cnc(NCC(C)(C)O)nc21 | inactive | 
33 | COCCOc1cc2cc(C(=O)NC3CCN(C(C)C)CC3)n(CC(=O)Nc3ccc(Cl)cn3)c2cn1 | inactive | 
34 | CCC(C)(C)C(=O)O[C@H]1C[C@@H](C)C=C2C=C[C@H](C)[C@H](CC[C@@H]3C[C@@H](O)CC(=O)O3)[C@H]21 | inactive | 
35 | Clc1nc(Cl)c(Cl)c(Cl)c1Cl | inactive | 
36 | CCOc1cccc(-n2cc(C(=O)N3CCN(c4cc(C(=O)O)c5ccccc5c4)CC3)nc2-c2ccc(C)cc2)c1 | inactive | 
37 | COc1ccc(/C=C/S(=O)(=O)NC(=O)c2ccc(C)cc2Cl)cc1 | inactive | 
38 | CCCCCCCCCCCCCCCO | inactive | 
39 | CC(=O)OC[C@H]1O[C@@](COC(C)=O)(O[C@H]2O[C@H](COC(C)=O)[C@@H](OC(C)=O)[C@H](OC(C)=O)[C@H]2OC(C)=O)[C@@H](OC(C)=O)[C@@H]1OC(C)=O | inactive | 
40 | C=CC(=C)CCC=C(C)C | inactive | 
